Test results from PubChem BioAssay (Tox21).
Inconclusive results are not listed. Calls of active or inactive are those of the source. Unless noted, calls follow the shape of the dose curve; as a rule, active = well fitted curve in the direction sought with a large enough effect in the repeat runs; inconclusive = weak or mixed curves; inactive = no such curve, though single readings can be large; an effect the other way counts as inactive or inconclusive.

What was measured:
[1] = qHTS assay to identify small molecule agonists of the vitamin D receptor (VDR) signaling pathway - cell viability counter screen (AID 743224); also: series mostly up to about 63 µM; nearly all actives have a fitted effect of over 50% in size
How it was run: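 Here cell health was gauged by luminescent ATP detection (CellTiter-Glo, 30 min RT) in VDR-bla cells that had been incubated with test compounds for 16 h at 37C and 5% CO2.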

[2] = qHTS assay to identify small molecule antagonists of the vitamin D receptor (VDR) signaling pathway - cell viability counter screen (AID 743225); also: nearly all actives have a fitted effect of over 50% in size
How it was run: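 Luminescent cell viability (CellTiter-Glo) in VDR-bla HEK 293T cells after 16 h compound exposure at 37C in the presence of 3 nM final 1-alpha,25-dihydroxy vitamin D3.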

[3] = qHTS assay to identify small molecule agonists of the NFkB signaling pathway (AID 1159509; active = well fitted curve in the direction sought with a large enough effect in the signal ratio in the repeat runs, not every such curve was filed as active; the % refers to the signal ratio; also: series mostly up to about 61 µM)
How it was run: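 NFkB-bla ME-180 cells with a beta-lactamase reporter under an NF-kB response element were plated overnight, treated with compounds in DMSO for 5 hr at 37 C, then loaded with FRET substrate for 1.5 hr at room temperature.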

[4] = qHTS assay to identify small molecule agonists of the NFkB signaling pathway - cell viability counter screen (AID 1159515; calls by dose curve; also: series mostly up to about 61 µM; nearly all actives have a fitted effect of over 55% in size)
How it was run: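 5 hr compound treatment of NFkB-bla ME-180 cells (2,000/well, seeded overnight beforehand), followed by reporter substrate for 1.5 hr. CellTiter-Glo added afterward; luminescence after 30 min RT.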

[5] = qHTS assay to identify small molecule agonists of the endoplasmic reticulum stress response signaling pathway (AID 1159516; active = well fitted activation curve with a large enough effect in the signal ratio in the repeat runs, not every such curve was filed as active; the % refers to the signal ratio)
How it was run: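 Reporter HeLa cells (ESRE-beta-lactamase) underwent 5 hr compound incubation at 37 C and 5% CO2 in quantitative HTS format. Detection followed 2 hr of FRET substrate loading at room temperature.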

[6] = qHTS assay to identify small molecule antagonists of the retinoid-related orphan receptor gamma (ROR-gamma) signaling pathway - cell viability counter screen (AID 1159520); also: nearly all actives have a fitted effect of over 50% in size
How it was run: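 Tet-on ROR gamma CHO cells were given compounds for 2 hr, then doxycycline hyclate at 1 uM final, and incubated 16 hr at 37 C. Viability was measured as ATP content by CellTiter-Glo luminescence.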

[7] = target: Nuclear receptor ROR-gamma (Homo sapiens) (UniProt P51449); test: qHTS assay to identify small molecule antagonists of the retinoid-related orphan receptor gamma (ROR-gamma) signaling pathway (AID 1159521;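 also: CHO cells with doxycycline inducible ROR-gamma driving an RORE luciferase reporter; top concentration of the series differs between compounds; nearly all actives have a fitted effect of over 50% in size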)
How it was run: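 CHO cells expressing RORγ under a TET-on promoter, luciferase under RORE control. Dox 1 uM final, 16 h; compounds added 2 h prior. Luminescence decrease measured.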

[8] = qHTS assay to identify small molecule agonists of the AP-1 signaling pathway - cell viability counter screen (AID 1159525; calls by dose curve; also: nearly all actives have a fitted effect of over 55% in size)
How it was run: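 AP-1-bla ME-180 cells in Opti-MEM with 0.5% dialyzed FBS, compound exposure 5 h at 37 C in 15-point titration. Viability read in the same wells as ATP content by CellTiter-Glo luminescence, normalised to tetra-n-octylammonium bromide and DMSO controls.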

[9] = qHTS assay to identify small molecule agonists of the AP-1 signaling pathway (AID 1159526; calls by dose curve)
[10] = target: Retinoic acid receptor RXR-alpha (Homo sapiens) (UniProt P19793); test: qHTS assay to identify small molecule agonists of the RXR signaling pathway (AID 1159527; calls by dose curve; also: nearly all actives have a fitted effect of over 35% in size)
Sequence of Retinoic acid receptor RXR-alpha (Homo sapiens) (P19793 whole entry, looked up): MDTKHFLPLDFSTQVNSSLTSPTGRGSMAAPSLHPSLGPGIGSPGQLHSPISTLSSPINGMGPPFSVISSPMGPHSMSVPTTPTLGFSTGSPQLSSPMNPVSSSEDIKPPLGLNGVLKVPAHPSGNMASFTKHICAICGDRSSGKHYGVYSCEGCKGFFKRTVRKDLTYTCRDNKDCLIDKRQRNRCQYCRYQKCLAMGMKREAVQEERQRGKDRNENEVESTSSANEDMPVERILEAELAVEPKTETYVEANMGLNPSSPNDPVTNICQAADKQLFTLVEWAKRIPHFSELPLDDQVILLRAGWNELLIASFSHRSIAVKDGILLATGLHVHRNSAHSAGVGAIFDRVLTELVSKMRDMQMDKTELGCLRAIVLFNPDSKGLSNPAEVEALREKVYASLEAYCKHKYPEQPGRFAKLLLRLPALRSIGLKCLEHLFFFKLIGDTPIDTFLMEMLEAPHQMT
How it was run: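 Beta-lactamase reporter assay, agonist format. Engineered HEK 293T line, charcoal-stripped FBS at 2%, overnight (16 hr) exposure, fluorescence at 460 and 530 nm after 405 nm excitation.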

[11] = qHTS assay to identify small molecule agonists of the RXR signaling pathway - cell viability counter screen (AID 1159529)
How it was run: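 Same-well viability check after the LiveBLAzer FRET read: CellTiter-Glo added, luminescence measured after 30 min at room temperature. Reporter HEK 293T cells had been treated with compounds for 16 hr following a 5 hr preincubation.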

[12] = qHTS assay to identify small molecule antagonists of the retinoid acid receptor (RAR) signaling pathway - cell viability counter screen (AID 1159551); also: nearly all actives have a fitted effect of over 35% in size
How it was run: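 Seed C3RL4 cells; next day add compound, then retinol to 1 uM final; incubate 6 h at 37 C; add CellTiter-Glo; read luminescence after 30 min at RT.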

[13] = qHTS assay to identify small molecule antagonists of the retinoic acid receptor (RAR) signaling pathway (AID 1159552; also: nearly all actives have a fitted effect of over 50% in size)
How it was run: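 Readout: luciferase luminescence, 30 min post-reagent at RT. Setup: C3RL4 RARE reporter cells, compounds plus retinol 1 uM final, 6 hr incubation at 37 C and 5% CO2.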

[14] = qHTS assay to identify small molecule agonists of the retinoic acid receptor (RAR) signaling pathway (AID 1159553)
How it was run: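 Activation of retinol signaling was monitored via a RARE luciferase reporter in C3RL4 cells. After 6 hr compound treatment at 37 C, detection reagent was added for 30 min at room temperature before luminescence reading.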

Measured: Potency

CC(C)N=C=NC(C)C
inactive: all assays above

Nc1ccc(F)cc1
inactive: all assays above

CS(=O)(=O)c1ccc([C@@H](C[C@H]2CCC(=O)C2)C(=O)Nc2cnccn2)cc1Cl
not listed: [2] | [13] | [14]
inactive: all other assays above

Nc1nc(-c2ccc([N+](=O)[O-])cc2)cs1
not listed: [1] | [14]
inactive: all other assays above

C[C@@H]1C[C@H]2[C@@H]3CCC4=CC(=O)C=C[C@]4(C)[C@@]3(F)[C@@H](O)C[C@]2(C)[C@@]1(O)C(=O)COP(=O)(O)O
not listed: [13] | [14]
inactive: all other assays above

O=C(O)CO
inactive: all assays above

O=C1OC(=O)c2c(Br)c(Br)c(Br)c(Br)c21
not listed: [14]
inactive: all other assays above

CN1C(CSCC(F)(F)F)Nc2cc(Cl)c(S(N)(=O)=O)cc2S1(=O)=O (stereo not given)
not listed: [14]
inactive: all other assays above

CNC1CCCN(c2c(F)cc3c(=O)c(C(=O)O)cn(C4CC4)c3c2OC)C1 (stereo not given)
not listed: [14]
inactive: all other assays above

BrC(Br)C(Br)Br
not listed: [14]
inactive: all other assays above

CSCC[C@H](NC(=O)[C@H](Cc1c[nH]c2ccccc12)NC(=O)CCNC(=O)OC(C)(C)C)C(=O)N[C@@H](CC(=O)O)C(=O)N[C@@H](Cc1ccccc1)C(N)=O
inactive: all assays above

CC[C@H]1OC(=O)[C@H](C)[C@@H](O[C@H]2C[C@@](C)(OC)[C@@H](O)[C@H](C)O2)[C@H](C)[C@@H](O[C@@H]2O[C@H](C)C[C@H](N(C)C)[C@H]2O)[C@](C)(O)C[C@@H](C)C(=O)[C@H](C)[C@@H](O)[C@]1(C)O
not listed: [14]
inactive: all other assays above

O=C1[C@@H]2[C@H]3CC[C@H](C3)[C@@H]2C(=O)N1CCCCN1CCN(c2ncccn2)CC1
not listed: [2]
inactive: all other assays above

[Cl][Nd]([Cl])[Cl]
not listed: [13] | [14]
inactive: all other assays above

COC(OC)OC
not listed: [1]
inactive: all other assays above

CCC(CO)(CO)CO
inactive: all assays above

CC(C)COC(=O)COc1cc(Cl)c(Cl)cc1Cl
inactive: all assays above

C=CC(=O)O
not listed: [1]
inactive: all other assays above
